Screens from PubChem.
C diff HTS – blocks growth of Clostridium difficile; AID 1259249; growth activity, negative = inhibition, % at 16 µg/mL (by protocol); Clostridium difficile clinical isolate growth, OD600, 24 h; hits give low values; 86,000 tested, 0.25% active;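 active = mean growth activity at or below -80% and every replicate also at or below -80%; inconclusive = mean at or below -80% but some replicate above -80%; inactive = mean growth activity above -80%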;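 note: 0% = DMSO wells and -100% = levofloxacin 16 µg/mL wells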
Pf Dd2 inh – P. falciparum Dd2 growth inhibition. 94,000 tested, 2.3% active. activity change, % at 10 µM. SYBR Green, 72 h; hits give low values. AID 1159554; in the data active = activity change below about -80%; inconclusive = no clear call, values can overlap the other calls
T cruzi growth-1 – inhibitors of T. cruzi proliferation; 77,000 tested, 5.9% active; T. cruzi beta-gal in NIH3T3, GalScreen luminescence, 90 h; inhibition, % at 8.34 µM;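 active = mean inhibition above about 93%, with at least 55% of replicates each passing it, limit read from the data, passing the limit was not always enough; inconclusive = only one of those two conditions holds; inactive = neither condition holds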
T cruzi growth-2 – Trypanosoma cruzi proliferation inhibition. shares compounds with T cruzi growth-1. 5,600 tested, 72% active. T. cruzi beta-gal in NIH3T3, GalScreen luminescence, 90 h. inhibition, % at 8.35 µM;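 active = mean replicate inhibition above about 95% and at least 55% of replicates individually reaching it, limit read from the data; inconclusive = only one of the two criteria is met; inactive = neither criterion is met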
T cruzi growth-3 – inhibitors of T. cruzi proliferation; T. cruzi beta-gal in NIH3T3, GalScreen luminescence, 90 h; inhibition, % at 2.09 µM; shares compounds with T cruzi growth-1; AID 651740; 5,600 tested, 21% active;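 active = mean inhibition above about 95%, with at least 55% of replicates also reaching it, limit read from the data; inconclusive = meets just one of the two conditions; inactive = meets neither condition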;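 note: plate controls were neutral control median for no effect and positive control median for full effect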
3T3 cytotox – kills mouse NIH/3T3 fibroblasts | shares compounds with T cruzi growth-1 | NIH/3T3 viability, CellTiter-Glo ATP luminescence, 90 h | cytotoxicity (signal decrease), % at 8.35 µM | 5,600 tested, 14% active | AID 651742;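 active = mean signal decrease across replicates above about 35% based on untreated-well scatter, with enough replicates individually passing, limit read from the data; inconclusive = no rule stated though some were filed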;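 note: 0% = median of neutral control wells and 100% = median of positive control wells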
NIH3T3 tox 2 – NIH/3T3 (mouse) viability loss. shares compounds with T cruzi growth-1. NIH/3T3 viability, CellTiter-Glo ATP luminescence, 90 h. inhibition, % at 24.9 µM. 5,600 tested, 56% active;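 active = mean loss of cell viability signal at or above a set limit, and enough replicates individually reaching it; inconclusive = meets only the mean limit or only the replicate share; inactive = meets neither condition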;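 note: 0% = median of neutral control wells and 100% = median of positive control wells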
* = called active by the depositor; ? = inconclusive; . = not tested or not shown. The list is not random: actives were taken first. Their share in the collection is about 6.8%.

SMILES | C diff HTS | Pf Dd2 inh | T cruzi growth-1 | T cruzi growth-2 | T cruzi growth-3 | 3T3 cytotox | NIH3T3 tox 2
OC[C@H]1Nc2ccc(-c3cccc(F)c3)cc2[C@@H]2[C@H]1CCN2Cc1ccncc1 | -4 | -62 | 97* | 102* | 81 | 21 | 89*
O=C([C@H]1[C@H](CO)[C@H]2Cn3c(ccc(-c4cccc(F)c4)c3=O)[C@H]2N1Cc1cocn1)N1CCCCC1 | 0 | 0 | ? | 78 | -20 | 20 | 24*
C[C@@H]1CCCCO[C@H](CN(C)C(=O)Nc2cccc3ccccc23)[C@@H](C)CN([C@H](C)CO)C(=O)c2cc(NS(=O)(=O)c3cn(C)cn3)ccc2O1 | -3 | -14 | 6 | . | . | . | .
Cc1ccc(S(=O)(=O)N(C)C[C@@H]2OCCCC[C@H](C)Oc3ccc(NC(=O)NC4CCCCC4)cc3C(=O)N([C@@H](C)CO)C[C@H]2C)cc1 | 4 | -80 | 29 | . | . | . | .
COc1ccc2c3c([nH]c2c1)[C@@H](CO)N(C(=O)c1ccncc1)CC31CCN(C(=O)Nc2cccc(F)c2)CC1 | 3 | -55 | . | . | . | . | .
C[C@@H]1CCCCO[C@@H](CN(C)C(=O)Nc2ccccc2)[C@H](C)CN([C@@H](C)CO)C(=O)c2cc(NS(=O)(=O)c3ccccc3)ccc2O1 | . | -26 | . | . | . | . | .
C[C@@H]1CN([C@H](C)CO)S(=O)(=O)c2ccc(-c3cncnc3)cc2O[C@H]1CN(C)C(=O)C1CCCCC1 | 0 | -33 | . | . | . | . | .
CC(C)CC#Cc1ccc2c(c1)O[C@H](CN(C)C(=O)c1ccccc1F)[C@@H](C)CN([C@H](C)CO)S2(=O)=O | 12 | -82* | 88* | 103* | 58 | -14 | 97*
CCCC(=O)N1CC2(C1)CN(C(=O)C1CCC1)[C@H](CO)c1[nH]c3cc(OC)ccc3c12 | -5 | -21 | . | . | . | . | .
C[C@@H]1CN([C@@H](C)CO)S(=O)(=O)c2ccc(C3=CCCCC3)cc2O[C@@H]1CN(C)S(=O)(=O)c1ccc(F)cc1 | 3 | -34 | 120* | 98* | 84 | 24 | 75*
CCCNC(=O)N(C)C[C@@H]1Oc2cc(-c3ccncc3)ccc2S(=O)(=O)N([C@H](C)CO)C[C@H]1C | -2 | -1 | 107* | 87 | 76 | 1 | 13
C[C@@H]1CN([C@@H](C)CO)S(=O)(=O)c2ccc(-c3cccc(F)c3)cc2O[C@H]1CN(C)C | 0 | . | -34 | . | . | . | .
COc1ccccc1NC(=O)Nc1ccc2c(c1)OC[C@@H](C)N(Cc1ccccc1C(=O)O)C[C@@H](C)[C@H](OC)CN(C)C2=O | . | -1 | -169 | . | . | . | .
COc1cccc(NC(=O)N2C[C@H](O)COC[C@H]3O[C@@H](CC(=O)NC4Cc5ccccc5C4)CC[C@@H]32)c1 | -4 | 13 | 109* | -7 | -42 | -16 | -4
CCCC(=O)Nc1ccc2c(c1)OC[C@@H](C)N(C(=O)CC1CC1)C[C@H](C)[C@H](OC)CN(C)C2=O | . | -18 | -4 | . | . | . | .
CC(C)(O)C#Cc1ccc([C@H]2[C@H](CO)N3CCCCN(C(=O)c4ccncc4)C[C@@H]23)cc1 | -2 | 40 | 31 | . | . | . | .
COc1ccc(NC(=O)Nc2ccc3c(c2)C(=O)N([C@@H](C)CO)C[C@@H](C)[C@@H](CN(C)C(=O)Nc2ccc4c(c2)OCO4)OCCCC[C@@H](C)O3)cc1 | 9 | -60 | 47 | . | . | . | .
C[C@H]1CN([C@@H](C)CO)C(=O)c2cc(NS(=O)(=O)c3ccc(Cl)cc3)ccc2O[C@@H]1CN(C)Cc1ccc(Oc2ccccc2)cc1 | 61 | 6 | ? | 108* | 37 | 29 | 105*
CNC(=O)C[C@@H]1CC[C@@H]2[C@H](COc3ccc(NC(=O)Nc4ccc(Cl)cc4)cc3C(=O)N2C)O1 | 6 | -29 | 27 | . | . | . | .
C[C@@H]1CN([C@H](C)CO)C(=O)c2cc(NC(=O)Nc3ccc(F)cc3)ccc2O[C@H]1CN(C)Cc1ccc(Oc2ccccc2)cc1 | -2 | -13 | -23 | . | . | . | .
COCC(=O)N1C[C@@H](C)[C@H](OC)CN(C)C(=O)c2cc(NC(=O)c3ccc(F)cc3)ccc2OC[C@H]1C | 0 | 29 | 10 | . | . | . | .
COc1ccc2c3c([nH]c2c1)[C@@H](CO)N(S(C)(=O)=O)CC31CCN(C(=O)Nc2ccccc2)CC1 | -9 | -51 | . | . | . | . | .
COc1ccc2c3c([nH]c2c1)[C@H](CO)N(C(=O)Cc1ccccc1)CC31CCN(C(=O)Cc2ccccc2)CC1 | 3 | -67 | . | . | . | . | .
C/C=C/c1ccc2c(c1)O[C@@H](CN(C)Cc1ccccc1F)[C@@H](C)CN([C@H](C)CO)S2(=O)=O | 5 | -6 | 119* | 105* | 80 | 0 | 105*
C[C@@H]1CN([C@H](C)CO)C(=O)c2cc(C#CC3CC3)cnc2O[C@H]1CN(C)C(=O)Nc1ccccc1 | . | -21 | 4 | . | . | . | .
SMILES | C diff HTS | Pf Dd2 inh | T cruzi growth-1 | T cruzi growth-2 | T cruzi growth-3 | 3T3 cytotox | NIH3T3 tox 2
Cc1noc(C)c1S(=O)(=O)N(C)C[C@H]1OCCCC[C@@H](C)Oc2ccc(NS(=O)(=O)c3ccc(F)cc3)cc2C(=O)N([C@H](C)CO)C[C@@H]1C | -7 | -33 | 3 | . | . | . | .
C[C@H](CO)N1C[C@H](C)[C@@H](CN(C)C)OCCCC[C@H](C)Oc2ccc(NS(=O)(=O)c3ccc(Cl)cc3)cc2C1=O | -2 | . | -32 | . | . | . | .
Cc1ccc(S(=O)(=O)Nc2ccc3c(c2)CC(=O)N([C@@H](C)CO)C[C@@H](C)[C@H](CN(C)C(=O)Nc2ccc4c(c2)OCO4)O3)cc1 | -4 | 16 | -5 | . | . | . | .
C/C=C/c1ccc([C@@H]2[C@H](CN(C)S(C)(=O)=O)N[C@@H]2CO)cc1 | -2 | 2 | . | . | . | . | .
Cc1noc(C)c1NC(=O)Nc1cccc2c1O[C@@H](CN(C)S(=O)(=O)c1ccccc1)[C@H](C)CN([C@H](C)CO)C2=O | . | 24 | 30 | . | . | . | .
N#Cc1cccc(-c2ccc3c(c2)[C@H]2[C@H](CCN2S(=O)(=O)c2ccccc2F)[C@H](CO)N3)c1 | 8 | 15 | 110* | 94 | 82 | 47* | 74*
C[C@H](O)C#Cc1ccc([C@@H]2[C@@H](CO)N3CCCCN(S(=O)(=O)Cc4ccccc4)C[C@@H]23)cc1 | -4 | -40 | 54 | . | . | . | .
COc1ccc(NC(=O)Nc2ccc3c(c2)C(=O)N([C@H](C)CO)C[C@H](C)[C@@H](CN(C)S(=O)(=O)c2ccc(F)cc2)OCCCC[C@@H](C)O3)cc1 | -3 | -27 | -50 | . | . | . | .
COc1ccc2c3c([nH]c2c1)[C@H](CO)N(C(=O)C1CCCC1)CC31CN(C)C1 | -6 | -29 | . | . | . | . | .
C[C@@H]1CN([C@H](C)CO)C(=O)c2cc(NS(=O)(=O)c3ccc(Cl)cc3)ccc2O[C@@H](C)CCCCO[C@H]1CN(C)C(=O)C1CCCCC1 | 2 | -30 | ? | 96* | 61 | 19 | 100*
C[C@@H]1CCCCO[C@H](CN(C)C(=O)Nc2ccc(F)cc2)[C@H](C)CN([C@@H](C)CO)C(=O)c2cc(NC(=O)Nc3ccc(C(F)(F)F)cc3)ccc2O1 | 4 | -38 | 97* | 102* | 115* | 22 | 16
Cc1noc(C)c1NC(=O)N(C)C[C@H]1Oc2ccc(NC(=O)c3ccncc3)cc2CC(=O)N([C@@H](C)CO)C[C@@H]1C | -4 | 2 | 8 | . | . | . | .
